In PubChem BioAssay (NCATS) one finds Potency and activity (max response) data, which are given here for 6 compounds.

Values joined by “and” are separate entries in the source; they are usually repeats but may differ in a detail not shown here. Identical values can stand only once. Inconclusive results are not listed. The source holds several records for some structures; these can differ, active in one and inactive in another. Active and inactive are the calls of the source. The call rests on the fitted dose curve; in most records, active means well fitted curve in the direction sought with a large enough effect; inconclusive means small, poorly fitted or top-dose-only effect, or another doubt; inactive means no such curve, though single readings can be large; an effect the other way counts as inactive or inconclusive.

The nature of test [1]: Viability qHTS for spleen associated tyrosine kinase inhibitor (SYKi) naive MV4-11 cells (AID 1963823). Further: nearly all actives have a fitted effect of over 40% in size. Summed up: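 Compounds were dispensed acoustically onto plates, MV4-11 cells (SYKi-naive) added at 500 per well, and plates incubated 72 hr at 37 C. CellTiter-Glo was added and luminescence measured after 10 min.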
For orientation: Quantitative high-throughput screening tests each substance at several concentrations.

The nature of test [2]: Viability qHTS for spleen associated tyrosine kinase inhibitor (SYKi) drug resistant MV4-11 cells (AID 1963824). Further: nearly all actives have a fitted effect of over 35% in size. The method in brief: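 SYK inhibitor-resistant MV4-11 AML cells, 500 per well, added to predispensed compounds and incubated 72 hr at 37 C, 5% CO2. Viability measured by CellTiter-Glo luminescence after 10 min at room temperature.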
Test [3] can be described thus: Quantitative highthroughput screen to assess conditional lethalithy of P12 Ichikawa cells grown in Human Plasma-Like Medium with dialyzed fetal bovine serum (HPLM+ds) (AID 1963879). Further: nearly all actives have a fitted effect of over 35% in size. On Viability: series mostly up to about 46 µM. Conditions: Potency: viability. Summed up:
(§1)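 Each medium arm—HPLM with 10% dialyzed FBS, or RPMI1640 with 5 mM glucose and 10% untreated or dialyzed FBS—was screened against an 11-point, 3-fold compound titration for 48 h at 37 °C, with CellTiter-Glo luminescence as endpoint.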

Test [4] in a line: Quantitative highthroughput screen to assess conditional lethalithy of P12 Ichikawa cells grown in RPMI1640 with dialyzed fetal bovine serum (RPMI+ds) (AID 1963880). Further: nearly all actives have a fitted effect of over 35% in size.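 On Viability: 100% = DMSO wells and 0% = empty wells on each plate.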 The settings on record: Potency: P12-Ichikawa viability. Summed up: as §1
Test [5] in a line: Quantitative highthroughput screen to assess conditional lethalithy of P12 Ichikawa cells grown in RPMI1640 with untreated serum (RPMI+s) (AID 1963881). Further: nearly all actives have a fitted effect of over 35% in size.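 On Viability: series mostly up to about 46 µM; 100% = DMSO wells and 0% = empty wells without cells.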 The settings on record: Potency: viability. The method in brief:
as §1

Test [6] is described as follows: Quantitative highthroughput screen to assess conditional lethalithy of SEM cells grown in RPMI1640 with unreated serum (RPMI+s) (AID 1963883). Further: nearly all actives have a fitted effect of over 35% in size. Summed up:
as §1

The nature of test [7]: Quantitative highthroughput screen to assess conditional lethalithy of SEM cells grown in RPMI1640 with dialyzed fetal bovine serum (RPMI+ds) (AID 1963884). Further: nearly all actives have a fitted effect of over 35% in size.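 On Viability: series mostly up to about 46 µM; 100% = DMSO control wells and 0% = empty wells without cells.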 Summed up: as §1
A short description of test [8]: Cellular viability qHTS for adrenocortical cancer (ACC) cell line SW-13 (AID 1963989). Further: nearly all actives have a fitted effect of over 65% in size.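 On activity (max response): cells grown in serum-free medium with ITS supplement; on the % scale 0 is the no-effect control and ±100 the full control effect.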 The settings on record: SW-13 ACC cells viability, CellTiter-Glo, 48 h; activity (max response): stronger effect = lower value. Summed up: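 48 h treatment, SW-13 in ITS/DMEM serum-free; doses up to 46 uM; readout CellTiter-Glo luminescence; curve fit four-parameter logistic.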
Test [9] is described as follows: Cellular viability qHTS for adrenocortical cancer (ACC) cell line NCI-H295R (AID 1963990). Further: nearly all actives have a fitted effect of over 60% in size. The method in brief: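 Compound titrations (up to 46 uM final) are applied to NCI-H295R cultures for 48 h at 37C. Viable cell number is estimated by CellTiter-Glo signal, normalised to DMSO and doxorubicin controls.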
Test [10] can be described thus: Quantitative highthroughput screen to assess conditional lethalithy of SEM cells grown in Human Plasma-Like Medium with dialyzed fetal bovine serum (HPLM+ds) (AID 1963882). Further: nearly all actives have a fitted effect of over 35% in size. On Viability: series mostly up to about 46 µM. Summed up: as §1
Potency means the concentration at half of the fitted maximal effect.

Turning to `NC(=O)Nc1cc(-c2ccc(CN3CCOCC3)cc2)sc1C(N)=O`, the Potency is 209 nM (active) in test [1]; 468 nM (active) in [2]; 0.118 µM (active) in test [3]; 0.118 µM (active) in test [4]; 0.118 µM (active) in test [5]; 0.118 µM (active) in [6]. The Potency in test [7] is 0.105 µM (active); in [9], 5.01 µM (active). For the same compound, the activity (max response) in [8] was -17.8% (inactive).
Regarding `COc1cc(-c2nn(C3CCC(N4CCN(C(C)=O)CC4)CC3)c3ncnc(N)c23)ccc1NC(=O)c1cc2ccccc2n1C` (configuration not stated), the Potency entry in test [1] was “inactive and 2.63 µM (active)”; in test [2], 2950 nM (active). Besides, the Potency result in test [3], in test [4], in [5], in test [10], in test [7] and in test [9] was “inactive” in each case. The activity (max response) in test [8] was -14.1% (inactive).
On to `COc1ccccc1N1CCN(CC(O)COc2cccc3ccccc23)CC1` (configuration not stated), for which the Potency entry in [1], in test [2], in test [3] and in [9] was “inactive” each time. Moreover, in test [5], the Potency was 13.2 µM (active). In addition, in test [8], the activity (max response) was -10.8% (inactive).
For `NC(=NCCCCCCN=C(N)N=C(N)Nc1ccc(Cl)cc1)N=C(N)Nc1ccc(Cl)cc1`, the Potency in test [1] was 2350 nM (active); in [2], 2630 nM (active); in [5], 20.9 µM (active); in test [8] it was 3.98 µM (active); in test [9], 17.8 µM (active). The Potency entry in test [3] is “inactive”.
`CNC(=O)c1ccccc1Nc1nc(Nc2ccc(N3CCOCC3)cc2OC)ncc1Cl`: the Potency in test [1] is 184 nM (active) and 132 nM (active); in test [2], 326 nM (active) and 296 nM (active); in [3], 8.33 µM (active); in [5], 6.62 µM (active); in test [10] it was 2.09 µM (active); in test [6] it was 1.87 µM (active). For the same compound, the Potency in test [8] is 5.62 µM (active); in test [9], 0.631 µM (active).
In the case of `CN(C)CC[C@H](CSc1ccccc1)Nc1ccc(S(=O)(=O)NC(=O)c2ccc(N3CCN(Cc4ccccc4-c4ccc(Cl)cc4)CC3)cc2)cc1[N+](=O)[O-]`, the Potency in test [1] was 148 nM (active); in test [2] it was 33.2 nM (active); in test [3], 1.48 µM (active); in [4] it was 2.35 µM (active); in test [5], 2.64 µM (active); in test [10], 0.059 µM (active). Moreover, the values for the Potency in [6], in test [7] and in test [9] were 0.0935 µM (active), 0.0469 µM (active) and 22.4 µM (active), respectively.
